# Hits are enriched below; roughly 8% of the tested compounds scored in any of these assays.
# KB-3-1 cytotox = KB-3-1 parental cell cytotoxicity; AID 1347075; 400,000 compounds, 1.4% hits; Potency, µM (highest dose often 46.1 µM), usual class: cytotoxic; KB-3-1 viability, CellTiter-Glo ATP luminescence, 72 h; note: % is set by controls: 0 for no effect and ±100 for the full control effect; nearly all actives have a fitted effect of over 60% in size
#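 Viability of parental KB-3-1 cells, measured by CellTiter-Glo luminescence, followed a 72 h incubation at 37 °C with pinned compounds in phenol-red-free DMEM containing 10% FBS.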
# HT1080NT lethal = kills 2HG-producing HT-1080-NT fibrosarcoma cells. HT-1080-NT fibrosarcoma viability, CellTiter-Glo ATP luminescence, 48 h. Potency, µM (doses to about 46.1 µM), for the others: at the top dose activity, negative = less viability, most hits filed as cytotoxic. 360,000 compounds, 1.6% hits;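 note: NT is the 2HG producing partner of a matched IDH1 knockdown line; 0% = DMSO-treated cells and -100% = media-only wells without cells; nearly all actives have a fitted effect of over 55% in size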
#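 Compounds were tested in concentration-response format on HT-1080-NT cells for 48 hours at 37 degrees C. Cell viability came from CellTiter-Glo luminescence; curves were classified by r2, response magnitude and activity.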
# MCF10A rereplic = DNA re-replication induction in MCF 10a cells; MCF 10A DNA re-replication, Hoechst nuclear intensity, 48 h; Potency, µM (doses to about 46.1 µM), for inactives: at the top dose activity, positive = re-replication, most hits filed as activators; 350,000 compounds, 2.9% hits; note: % of control where 0% means no effect; nearly all actives have a fitted effect of over 50% in size
# HT1080 IDH1KD tx = kills HT-1080 cells with IDH1 knockdown | HT-1080 IDH1 knockdown viability, ATP luminescence, 48 h | Potency, µM (highest dose often 46.1 µM), for the others: at the highest dose activity, negative = toxicity, most hits filed as cytotoxic | 360,000 compounds, 2% hits;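 note: 0% = DMSO wells and -100% = cell-free medium wells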
#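 Assay cells: HT-1080 with IDH1 knockdown, 750 per well, RPMI/5% FBS. Exposure: 48 h at 37 °C following 2 h pre-incubation. Read: CellTiter-Glo luminescence; fitted concentration-response, curve class assigned.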
# SW480 rerep = DNA re-replication induction in SW480 cells; SW480 DNA re-replication, Hoechst DNA content imaging, 48 h; Potency, µM (highest dose often 46.1 µM), for inactives: top-dose re-replication activation, most hits filed as activators; 340,000 compounds, 1.8% hits; AID 624297; note: % of control where 0% means no effect; nearly all actives have a fitted effect of over 55% in size
#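 First, 250 cells per well were seeded. Next, compound or vehicle (23 nL) was pinned in, plates sat 48 hr at 37 C. Finally Hoechst was added for 40 min before fluorescence scanning.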
# KB-V1 MDR tox = KB-V1 MDR subline cytotoxicity; Potency, µM (doses to about 46.1 µM), most hits filed as cytotoxic; KB-V1 MDR cells viability, CellTiter-Glo, 72 h; 400,000 compounds, 3.4% hits; AID 1347076; note: % is set by controls: 0 for no effect and ±100 for the full control effect; nearly all actives have a fitted effect of over 60% in size
#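 Readout: CellTiter-Glo luminescence, 10 min after addition. Cells: KB-V1 MDR subline, 72 h at 37 degrees C with compound. Analysis: corrected, normalized data fitted to concentration-effect curves.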
# * marks the source's active call; other numbers are inactive results; i = inactive; ? = inconclusive; . = no result shown; ! = not active in a repeat; [ ] = dose if it differs, or a comment. Calls come from the whole dose curve; as a rule, active = well fitted curve in the direction sought with a large enough effect; inconclusive = small, poorly fitted or top-dose-only effect, or another doubt; inactive = no such curve, though single readings can be large; an effect the other way counts as inactive or inconclusive. Potency is the fitted concentration of half-maximal effect.
SMILES,KB-3-1 cytotox,HT1080NT lethal,MCF10A rereplic,HT1080 IDH1KD tx,SW480 rerep,KB-V1 MDR tox
Cc1ccc(/C=C(\C#N)c2nn(-c3ccccc3)c(N)c2C#N)cc1,i,-5.6%,?,-9.7%,-15.7%,20.6µM*
COc1ccc(NC(=O)CCc2nnc3n(C)c(=O)c4sccc4n23)cc1Cl,i,.,.,.,.,i
CC(C)CN(C)Cc1c(C(=O)N2CCc3ccccc3C2)nc2ccc(Cl)cn12,?,?,11.4%,-29.4%,2.3%,16.4µM*
CN(C)S(=O)(=O)c1ccc(C(=O)NC2CC(=O)N(c3ccc4c(c3)OCCO4)C2)cc1 (stereo not drawn),i,.,.,.,.,?
N#Cc1ccc2c(c1)N(CCCN1CCC(O)CC1)c1ccccc1S2,.,.,1.0%,.,6.9%,.
CC(NC(=O)c1c(O)c2ccccc2n(C)c1=O)c1ccccc1 (stereo not drawn),?,-17.4%,18.1%,-7.4%,23.1µM*,?
Oc1c(C(c2ccccn2)N2CCCCC2)cc(Cl)c2cccnc12 (stereo not drawn),?,14.6µM*,20.6µM*,16.4µM*,?,?
Cc1ccc(-c2[nH]n3c(=O)c4c(nc3c2C)CCCC4)cc1,i,4.3%,1.8%,-1.5%,-32.8%,i
Cc1ccc(N2C(=O)N(CC(=O)c3cc(C)ccc3C)C(=O)C2C)cc1 (stereo not drawn),?,-2.6%,?,10.3%,15.3%,16.4µM*
COc1cccc(NC(=O)C(=O)NCC(c2ccc3c(c2)OCO3)N2CCOCC2)c1 (stereo not drawn),i,.,.,.,.,i
N#C/C(=C\c1c(Cl)cccc1Cl)c1nc2ccccc2[nH]1,i,-19.2%,?,?,?,i
O=C(O)CN1C(=O)/C(=C\c2cc(Br)ccc2OCc2ccccc2Cl)SC1=S,i,-8.2%,?,-16.2%,-7.8%,i
COc1ccc(C(=O)NN=C(Cc2ccccc2)Cc2ccccc2)cc1OC,i,5.0%,?,4.4%,?,?
O=C1/C(=C/c2ccc(O)c([N+](=O)[O-])c2)SC(=S)N1Cc1ccccc1,?,23.1µM*,?,-19.3%,-6.3%,?
CCCCn1nnnc1C(c1ccccc1)N1CCN(CC)CC1 (stereo not drawn),i,12.0%,.,9.7%,.,?
COc1cccc(CNc2ccc(S(N)(=O)=O)cc2)c1OC,i,-3.3%,18.6%,-1.5%,18.4µM*,?
CCCCC1C2=C(CC(C)(C)CC2=O)OC2=C1C(=O)CC(C)(C)C2,i,-14.7%,7.1%,-1.3%,-0.1%,?
CCN1CCN(c2cc(C)c3cc(NC(=S)NCCCN4CCc5ccccc5C4)ccc3n2)CC1,i,20.6µM*,-4.8%,20.6µM*,25.0%,i
Cc1ccc(S(=O)(=O)N2CCN(C(=O)c3ccc(N4CCC(C)CC4)c([N+](=O)[O-])c3)CC2)cc1,i,1.8%,2.7%,-3.7%,-5.3%,18.4µM*
Cc1cc(NC(=O)c2cc(C(C)C)on2)nn1Cc1ccc(Cl)cc1,?,-14.7%,18.5%,-1.5%,-1.6%,i
CCCCC(=O)N(C)c1c(CC)nc2c(OCCC3CCCCC3)cccn12,i,?,.,?,.,?
CCN(CC(=O)Nc1ccccc1OC)CC(=O)Nc1ccccc1-c1ccccc1,20.6µM*,14.6µM*,14.6µM*,7.31µM*,?,8.2µM*
Cc1ccc(-c2cc3nc(C)cc(NCc4ccco4)n3n2)cc1,i,?,5.17µM*,-16.9%,?,14.6µM*
O=C(CSCc1cccc(CSCC(=O)Nc2ccc3ccccc3c2)n1)Nc1ccc2ccccc2c1,?,-7.2%,-3.8%,-18.8%,2.3%,23.1µM*
C[C@]12c3[nH]c4cc(-c5ccco5)ccc4c3CCN1C(=O)[C@@H](CC(=O)NCC13CC4CC(CC(C4)C1)C3)C[C@@H]2C(=O)N1CCOCC1,?,?,?,18.4µM*,-2.8%,23.1µM*
SMILES,KB-3-1 cytotox,HT1080NT lethal,MCF10A rereplic,HT1080 IDH1KD tx,SW480 rerep,KB-V1 MDR tox
CC(=O)c1c(N2CCN(Cc3ccccc3)CC2)nc(=S)n(Cc2ccccc2)c1C,?,-3.3%,14.5%,-1.7%,?,2.91µM*
CCN(CC)c1ccc2cc(C(C)=O)c(=O)oc2c1,i,2.7%,10µM*,15.6%,20.6µM*,i
CCOC(=O)c1[nH]c2ccc(C)cc2c1N,i,2.3%,4.4%,2.6%,1.1%,?
C/C(=N\Nc1nc(N2CCOCC2)nc(N2CCOCC2)n1)c1cccs1,i,-8.4%,11.8%,5.0%,15.1%,i
O=C(COC(=O)/C=C/c1ccccc1Cl)NC(=O)Cc1ccccc1,i,11.8%,-7.3%,-0.8%,-5.2%,i
CCCCC[C@H]1CN(C2CCCCC2)C(=O)[C@@H]1CC(=O)NCc1ccccc1,?,-3.1%,?,4.3%,-14.2%,?
CCN1CCN(CC(=O)c2ccc(OC)cc2)CC1,i,1.6%,2.06µM*,1.3%,-55.1%,i
CC1=CC(C)(C)N(C(=O)c2ccc(F)cc2)c2cc3c(cc21)OCO3,20.6µM*,-0.9%,?,4.0%,14.0%,13µM*
CSc1nsc(SC)c1NC(=O)OCCc1ccccn1,i,0.3%,3.3%,-1.4%,-6.7%,i
COc1ccc(OC)c(C(Cc2ccnc3ccccc23)Cc2ccnc3ccccc23)c1,i,.,.,.,.,i
CCN(CC)C(=O)C1CCN(S(=O)(=O)c2c(C)noc2/C=C/c2cccc(OC)c2)CC1,i,.,.,.,.,i
COc1ccc(S(=O)(=O)Cc2ccc(C(=O)NCCCN(C)c3ccccc3)o2)cc1,i,-14.9%,2.7%,-21.6%,-0.7%,6.51µM*
Cc1[nH]c2ccc(-c3nnc(SCC(=O)c4ccccc4F)o3)cc2c1C,i,-13.1%,16.4µM*,-11.9%,3.6%,20.6µM*
Cc1cccc(Nc2nc(N)c([N+](=O)[O-])c(NCc3ccco3)n2)c1,?,?,?,?,?,7.31µM*
CCC(=O)N1CCc2cc(S(=O)(=O)Nc3cc(C)ccc3OC)ccc21,i,.,.,.,.,i
COC(=O)/C=C1\SC(=Nc2ccccc2)NC1=O,i,3.0%,16.4%,1.6%,?,i
COc1cccc(C2Nc3ccccc3-c3nnc(SCc4ccccc4)nc3O2)c1OC (stereo not drawn),i,.,.,.,.,i
COC(=O)C1=C(O)/C(=C\c2ccc(OCC(=O)Nc3ccccc3OC)cc2)N=C1C,i,13.9%,-0.5%,12.0%,6.6%,i
CN1CCC(=C2c3ccccc3CCc3sccc32)CC1,i,18.4µM*,-63.0%,?,12.4%,?
